The text below walks through data of ChEMBL document CHEMBL1157539, “Thousands of chemical starting points for antimalarial lead identification” (Nature, 2010).

For orientation: Inhibition means the change of the read-out against control, counted positive when it falls. High values mean a response far below the control, low ones a response near the control.

The experiment has as its system Plasmodium falciparum. Kind of experiment: GSK_TCMDC: Inhibition of Plasmodium falciparum 3D7 in whole red blood cells, using parasite LDH activity as an index of growth. Test compounds present at 2uM. In kind it is functional.
As for `Cc1cc(N(C)C)nc(Nc2ccc(NC(=O)c3ccc(Br)o3)cc2)n1`, the Inhibition is recorded as 100%.
Under `CN1CCC(C(=O)N(Cc2ccc(-c3ccc(CNCCc4ccc(S(C)(=O)=O)cc4)cn3)cc2)Cc2cccc(F)c2)CC1.O=C(O)C(F)(F)F` stands 98%; under `CCN(CC)C(=O)C(=O)c1c[nH]c2ccc(Cl)cc12`, 96%; under `CCCNCc1ccc(-c2ccc(CN(CCOC)C(=O)/C=C/c3ccccc3C)cc2)nc1.O=C(O)C(F)(F)F`, 95%.
With `COc1ccc(Cl)cc1N1CCN(CCCNC(=O)c2ccc(-c3nc4cc(Cl)c(C)cc4[nH]3)c(F)c2)CC1`, the Inhibition is recorded as 99%.
Under `Cc1cc(C(F)(F)F)n2nc(C(=O)N(C)Cc3cncn3Cc3ccc(F)cc3)cc2n1` stands 100%; under `CCN(CC)Cc1cc(NC(=O)c2ccccc2O)ccc1Oc1ccc(Cl)cc1.Cl`, 98%.
Under `CC(C)(C)c1ccc(CN2CCCCC(NC(=O)c3cc(-c4ccccc4F)cs3)C2)cc1.O=C(O)C(F)(F)F` (stereo not drawn) stands 100%.
The compound `CCCN1CCC(c2c[nH]c3ccc(NC(=O)Nc4cccc(Cl)c4Cl)cc23)CC1` came in with an Inhibition of 100%.
`CC(=O)N1c2ccccc2C(C)=CC1(C)C` displayed an Inhibition of 97%.
Turning to `Cc1nc(-c2ccc(-c3ccc(C(=O)Nc4ccc(C(C)C)c(OCCN(C)C)c4)cc3)c(C)c2)no1.O=C(O)C(=O)O`, the Inhibition was 99%.
Under `FC(F)(F)c1ccc2[nH]c(-c3ccc(-c4cccc(CN5CCN(CCN6CCOCC6)CC5)c4)cc3)nc2c1.O=C(O)C(F)(F)F` stands 98%; under `COc1cc2nc(N3CCC(CNC(=O)c4ccc(-c5ccc(C(=O)N(C)C)cc5OCCO)cc4)CC3)nc(N)c2cc1OC`, 100%.
